Most compounds without a hit are left out; they make up all but 2.4% or so of the library.
D2 antag: D2 dopamine receptor (human) antagonism | P14416 | HEK293 TREx D2 cells, calcium flux, dopamine EC80 | inhibition, % at 10 µM | hit rate 2% among 340,000; in the data active means inhibition above about 30%; inactive means below that, where a call was filed
Target sequence (P14416 whole entry, looked up): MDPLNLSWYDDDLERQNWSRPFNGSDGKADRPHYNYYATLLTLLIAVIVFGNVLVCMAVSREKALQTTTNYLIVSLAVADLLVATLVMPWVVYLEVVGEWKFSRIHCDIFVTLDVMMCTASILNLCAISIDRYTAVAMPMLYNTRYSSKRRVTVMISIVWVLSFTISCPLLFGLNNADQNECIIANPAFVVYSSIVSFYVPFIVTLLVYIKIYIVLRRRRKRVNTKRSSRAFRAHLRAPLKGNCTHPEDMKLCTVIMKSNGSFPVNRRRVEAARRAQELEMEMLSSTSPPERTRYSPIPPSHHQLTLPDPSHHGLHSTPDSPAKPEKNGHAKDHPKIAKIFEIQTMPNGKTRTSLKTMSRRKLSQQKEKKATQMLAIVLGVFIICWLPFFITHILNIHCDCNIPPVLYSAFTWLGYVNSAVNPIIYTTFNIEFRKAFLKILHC
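Cells plated overnight at 30 C with tetracycline; no-wash calcium dye, 30–90 min RT; 10 s baseline; compound pinned; 180 s read; EC80 dopamine added; another 180 s read.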
D2 PAM-1: potentiates the human D2 dopamine receptor allosterically; potentiation, % (no concentration beside the values); hit rate 0.23% among 360,000; AID 624464; P14416; DiscoveRx D2 beta-arrestin cells, luminescence, 90 min; 100% = 57 uM dopamine signal; in the data active means potentiation above about 50%; inconclusive means mostly about 30% to 49%
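D2 cells co-treated with compound plus 50 nM dopamine (EC20) for 90 min at 37 deg C to detect potentiation. Beta-arrestin recruitment was read as enzyme-fragment luminescence after 1 h at ambient temperature. Full response was set by 57 uM dopamine.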
D2 ag-1: human D2 receptor agonism in beta-arrestin assay. DiscoveRx PathHunter D2 beta-arrestin, luminescence, 90 min; 100% = 57 uM dopamine signal. activation, % (test concentration not listed). AID 624465. hit rate 0.084% among 360,000; in the data active means activation above about 40%; inconclusive means between about 15% and that limit
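Agonist mode: compounds alone added to overnight-plated D2 PathHunter cells for 90 min at 37 C, with 57 uM final dopamine (EC100) defining full response. Beta-arrestin recruitment detected by chemiluminescent reagent, read after 1 h at ambient temperature.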
D2 PAM-2: positive allosteric modulators of human D2 dopamine receptor; P14416; HEK293 T-REx D2, calcium flux, EC20 dopamine potentiation; potentiation, % at 10 µM; hit rate 0.34% among 340,000;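 active means potentiation over 3 SD above the plate norm, cut at about 30% in these data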
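Calcium flux readout, no-wash dye, 1 read/s. Inducible HEK293 Trex D2 line, overnight 30 C. Compound alone 180 s (agonist flags), then EC20 dopamine, another 180 s to score potentiation.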
D2 ag-2: agonists of human D2 dopamine receptor; HEK293 T-REx D2 cells, calcium flux agonist mode; activation, % at 2 µM; P14416; hit rate 0.53% among 340,000;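 active means activation over 3 SD above normal in the single-dose calcium agonist read, cut at about 30% in these data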
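Calcium-flux readout, 1 cycle/sec over 180 s following compound pin transfer, in inducible HEK293 Trex D2 cells (force-coupled); dopamine controls included. Positive calcium responses during this window marked compounds as potential agonists.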
Hits are given with their value; i = inactive; ? = inconclusive; nt = no result shown; ! = not confirmed by another sample.

SMILES	D2 antag	D2 PAM-1	D2 ag-1	D2 PAM-2	D2 ag-2
O=C(N/N=C/C(Br)=C/c1ccccc1)c1ccc([N+](=O)[O-])cc1	39.1	i	i	i	i
O=C1C=C(c2ccccc2)C[C@H](c2cccs2)[C@H]1n1nnc([N+](=O)[O-])n1	nt	57.8	i	i	nt
Cn1nnnc1SCC(=O)N1CCc2ccccc21	i	i	i	i	i
Cn1c(SCc2ccc(F)cc2)nnc1-c1cnccn1	i	i	i	i	i
COc1ccc(C2=Nc3ccc(C)cc3C(c3ccccc3)N2CC(=O)NN)cc1 (stereo not given)	107.7	i	i	i	i
Cc1ccc(C)c(OCc2cc(C(=O)N(C)Cc3nccn3C)no2)c1	i	i	i	i	35.0
N/C(Cc1ccc(Cl)cc1Cl)=N\OC(=O)c1cccs1	i	119	i	i	i
CN(C)S(=O)(=O)c1ccc(NC(=O)C2CC(=O)N(Cc3ccccc3)C2)cc1 (stereo not given)	i	i	i	31	i
CC(NC(=O)c1ccc(Cl)cc1)c1nnc(SCc2ccc([N+](=O)[O-])cc2)n1C (stereo not given)	32	i	i	i	i
COC(=O)C(Cc1ccccc1)NC(=O)CCC(=O)NC(C)CCc1ccccc1 (stereo not given)	i	i	i	i	i
Cc1ccc(S(=O)(=O)Nc2cc(=O)[nH]c3c2CCC3)cc1	37.0	i	i	i	i
O=C(Nc1ccccc1Br)C1CCCN(S(=O)(=O)c2cccc3nsnc23)C1 (stereo not given)	nt	nt	nt	i	i
Oc1ccccc1Cn1c(-c2ccccc2O)nc2ccccc21	33.6	i	i	i	i
CC(C)OC(=O)c1cccnc1N1CCN(c2ccc(F)cc2)CC1	32.7	i	i	i	i
Cc1ccc(C(C)C)c(OCCCN2CCc3ccccc3C2)c1	30	i	i	i	i
O=C(CCN1C(=O)CSc2ccccc21)Nc1ccc(C(F)(F)F)cc1	88	i	i	i	i
CCc1ccc(NC(=O)COC(=O)c2nc3nc(C)cc(C)n3n2)cc1	41	i	i	37	i
CCOc1ccc2c(c1)c(=O)c(C(=O)c1ccc(CC)cc1)cn2CC(=O)Nc1ccccc1OC	nt	nt	nt	i	nt
COc1ccccc1-c1cc(C(=O)NCc2ccc(F)cc2)no1	74.1	i	i	i	i
CCOc1ccc(-c2cc(NC(=O)c3cccc(Cl)c3)c(C(=O)OC)s2)cc1	nt	nt	nt	i	nt
Cc1ccc(Cl)cc1NS(=O)(=O)c1ccc(N2CCCCS2(=O)=O)cc1	nt	nt	nt	i	i
Cn1c(=O)n(C)c2cc(N3CCOCC3)c(NC(=O)c3ccc(Cl)cc3)cc21	nt	nt	nt	i	i
CSc1ccc(S(=O)(=O)NCC(=O)OCC(=O)N(C)CC(=O)Nc2ccc(F)cc2)cc1[N+](=O)[O-]	nt	i	i	nt	nt
Cc1ccc(C)c(CNC(=O)c2ccc3c(c2)nc2n3CCC(C)C2)c1 (stereo not given)	nt	nt	nt	i	i
CC[C@H](C)[C@H](NC(=O)OCc1ccccc1)C(=O)OCC(=O)N1CCN(c2ccc(OC)cc2)CC1	nt	i	i	nt	nt
SMILES	D2 antag	D2 PAM-1	D2 ag-1	D2 PAM-2	D2 ag-2
Cc1ccc([N+](=O)[O-])cc1S(=O)(=O)N1CCn2cccc2C1c1ccccc1F (stereo not given)	nt	nt	nt	i	i
C=CCNC(=O)c1cc(Cl)ccc1Cl	i	i	i	32.7	i
CSc1ccc(CN2CCN(CC=C(C)C)C(CCO)C2)cc1 (stereo not given)	33	i	i	i	i
Cc1ccc(C)c(NC(=O)C2CCCN(S(=O)(=O)c3c(C)noc3/C=C/N(C)C)C2)c1 (stereo not given)	36.8	i	i	i	i
CC(NC(=O)c1ccc2c(c1)sc1nc(-c3ccc(F)cc3)cn12)C12CC3CC(CC(C3)C1)C2 (stereo not given)	nt	nt	nt	i	i
Cc1cc(C)c(OCCCCN2CCC(C)CC2)c(Br)c1	i	i	i	i	i
Cc1nn(-c2ccccn2)c2c1C(=O)C(Br)CC2 (stereo not given)	i	54	?	i	i
CSc1ccc(CN2CCC(Oc3cccc(C(=O)N4CCCC4)c3)CC2)cc1	i	i	i	i	i
COc1cccc(/C=C/c2nc(C#N)c(NC3CCCCC3)o2)c1	nt	nt	nt	i	i
COc1ccc(OC)c(NC(=O)CC(=O)Nc2ccc3nc4n(c(=O)c3c2)CCCCC4)c1	nt	nt	nt	i	i
CCN(CC)S(=O)(=O)c1ccc(NC2CCN(Cc3ccccc3)CC2)nc1	36	i	i	i	i
COc1ccc(CCNC(=O)Cn2nnc(C(=O)Nc3ccc(Br)cc3)c2N)cc1OC	i	i	i	56.2	i
O=C(Nc1cccc(Cl)c1)c1cc2c(=O)[nH]c3ccccc3c2s1	nt	nt	nt	nt	i
CCN1CCN(CCCN(Cc2ccco2)C(=S)Nc2cc(Cl)ccc2C)CC1	42	i	i	i	i
COc1cc(NC(=O)COC(=O)Cc2ccsc2)cc(OC)c1	30.5	i	i	i	i
COc1ccc(OC)c(-c2nc(C(=O)NCCCN3CCOCC3)cc3c2[nH]c2ccccc23)c1	i	i	i	i	i
CCOC(=O)c1cc(-c2ccc(C)o2)n[nH]1	30.4	i	i	i	i
COc1ccc(NS(=O)(=O)c2cc3c(cc2C)NC(=O)CO3)c(OC)c1	i	i	i	i	38!
Cc1cc(-c2ccc(C)c(S(=O)(=O)NCCCN3CCCCCC3)c2)on1	34	i	i	i	i
C=CCN(c1ccccc1)S(=O)(=O)c1cccc(C(=O)Nc2nnc(SCC)s2)c1	43	i	i	i	i
COc1ccc(NC(=O)Cn2cnc3c(nc4n3CCCCC4)c2=O)cc1Cl	nt	nt	nt	i	i
CNC(=O)c1c(NC(=O)c2ccc(S(=O)(=O)N3CCCCC3)cc2)sc2c1CCC2	nt	nt	nt	nt	i
COc1cccc(OC)c1OC(=O)C1CC(=O)N(c2ccc3c(c2)OCCO3)C1 (stereo not given)	nt	i	i	nt	nt
O=C1CC(C(=O)Nc2ccccc2)N=C(N2CCOCC2)N1 (stereo not given)	i	i	i	i	i
CC1CCc2nc(NC(=O)CN3CCN(Cc4ccc5c(c4)OCO5)CC3)sc2C1 (stereo not given)	72.3	i	i	i	i
SMILES	D2 antag	D2 PAM-1	D2 ag-1	D2 PAM-2	D2 ag-2
COC(=O)C1Cc2c([nH]c3ccccc23)C2(CCN(Cc3ccccc3)CC2)N1 (stereo not given)	75	i	i	i	i
N/C(=N\OC(=O)c1ccc2c(c1)OCO2)c1cccnc1	i	79	?	i	i
O=C(N/N=C/c1ccc(OC(F)F)cc1)c1ccc(Br)cc1	31.3	i	i	i	i
COc1cc(NC(=O)C2CCC(=O)N2S(=O)(=O)c2ccc(C)cc2)cc(OC)c1 (stereo not given)	i	i	i	i	i
COc1ccccc1NC(=O)C(=O)NCCc1csc(-c2cccc(F)c2)n1	nt	nt	nt	i	i
CCN(CC)CCCNC(=O)CN1C(=O)CSc2ccc(S(=O)(=O)N3CCOCC3)cc21	i	i	i	i	i
CCOc1ccc(CNC(=O)C2CCCN(S(=O)(=O)N3CCC(C)CC3)C2)cc1OC (stereo not given)	nt	i	i	nt	nt
COCCNC(=S)N/N=C(\C)c1ccc(C)c([N+](=O)[O-])c1	32	i	i	i	i

Assay outcomes (PubChem BioAssay)
